DT40 TDP1 CPT – qHTS for Inhibitors of human tyrosyl-DNA phosphodiesterase 1 (TDP1): qHTS in cells in presence of CPT. chicken DT40 Tdp1-/-;hTDP1 cells + 20 nM CPT, ATP luminescence, 48 h. Potency, µM (highest dose often 46.2 µM), for the others: top-dose activity change, negative = growth inhibition, usual class: inhibitors. 12% of 420,000 active. AID 686979, 2013; also: % is scaled to controls: 0 for no effect and ±100 for the full control effect; nearly all actives have a fitted effect of over 55% in size
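Cell growth measured by CellTiter-Glo luminescence after a minimum 48 h, 37 C compound exposure with 20 nM CPT in Tdp1-knockout DT40 cells stably expressing hTDP1, seeded 400/well; qHTS titration format.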
TGFb inhibitor – qHTS for Inhibitors of TGF-b. 1.2% of 410,000 active. HepG2 CAGA-GFP TGF-b/SMAD3 reporter, GFP fluorescence, 18 h; TGF-beta stimulated, 500 pg/mL final. Potency, µM (series often up to 46.1 µM), for inactives: at the top dose activity, negative = inhibition, usual class: inhibitors. AID 588855, 2011; also: % is scaled to controls: 0 for no effect and ±100 for the full control effect; nearly all actives have a fitted effect of over 65% in size
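Read-out: total well GFP (ex488/em500-530) summed from mean per-cell fluorescence. Cells: HEPG2 CAGA-GFP, 1% FBS DMEM, 18 h at 37 degrees C with 500 pg/mL final TGF-beta. Unstimulated wells served as the full-inhibition control; stimulated DMSO wells = 0%.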
ATXN viability – Viability Counterscreen for Primary qHTS for Inhibitors of ATXN expression | S2 cells (HEK-293 line with an ATXN2-luciferase reporter) viability, CellTiter-Fluor protease fluorescence, 24 h | Potency, µM (highest dose often 56.7 µM), actives largely listed as cytotoxic | 0.49% of 400,000 active | AID 651635, 2014; also: nearly all actives have a fitted effect of over 40% in size
ATXN2 expr inh – Primary qHTS for Inhibitors of ATXN expression; HEK-293 ATXN2-luciferase reporter, luminescence, 24 h; Potency, µM (doses to about 57 µM), for inactives: top-dose activity change, negative = inhibition, most hits filed as inhibitors; 0.72% of 360,000 active; also: % is scaled to controls: 0 for no effect and ±100 for the full control effect; nearly all actives have a fitted effect of over 55% in size
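ATXN2-luciferase reporter cells (luciferase flanked by upstream and downstream ATXN2 gene portions) were treated 24 h at 37 °C with compounds at up to 57 uM. SteadyGlo luminescence gave expression; GF-AFC fluorescence gave viability.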
HepG2 viability – qHTS for Inhibitors of TGF-b: Cytotox Counterscreen; HepG2 CAGA-GFP viability, ATP luminescence, 18 h; Potency, µM (doses to about 46.1 µM), for inactives: at the highest dose activity change, negative = cytotoxicity, hits mostly cytotoxic; 0.76% of 410,000 active; AID 588856, 2011
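HepG2 CAGA-GFP cells (1000/well, DMEM with 1% FBS) received compound, then TGF-beta at 500 pg/mL final, and were incubated 18 hours at 37 degrees C. Viability was read by CellTiter-Glo luminescence. Media-only wells were set as complete cell-killing and DMSO as no toxicity.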
TDP1 cell noCPT – qHTS for Inhibitors of human tyrosyl-DNA phosphodiesterase 1 (TDP1): qHTS in cells in absence of CPT. 15% of 420,000 active. Potency, µM (titrated, usually from 46.2 µM), inactives show at the highest dose activity change, negative = growth inhibition, most hits filed as inhibitors. DT40 Tdp1-/- hTDP1 cells, no CPT, ATP luminescence, 48 h; also: % is scaled to controls: 0 for no effect and ±100 for the full control effect; nearly all actives have a fitted effect of over 55% in size
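Seeded 400 DT40-hTDP1 cells/well (vehicle DMSO, no 20 nM CPT); pinned compounds; ≥48 hr at 37 °C; CellTiter-Glo luminescence as viability measure.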
Starred values were filed as active, the others as inactive; i = inactive; u = inconclusive; x = not tested or not shown; [ ] = dose if it differs, or a comment. An excerpt weighted towards active compounds, which were near 17% of everything screened. Calls follow the shape of the dose curve; as a rule, active = well fitted curve in the direction sought with a large enough effect; inconclusive = small, poorly fitted or top-dose-only effect, or another doubt; inactive = no such curve, though single readings can be large; an effect the other way counts as inactive or inconclusive. Potency is read from the fitted curve at half-maximal effect.

SMILES	DT40 TDP1 CPT	TGFb inhibitor	ATXN viability	ATXN2 expr inh	HepG2 viability	TDP1 cell noCPT
CCC(Sc1nc2sc(C(=O)OC)c(C)c2c(=O)n1N)C(=O)N(CC)CC (centres undefined)	u	-24%	i	-4%	-1%	13µM*
COCCNCC(=O)Nc1ccc(C)c(S(=O)(=O)N2CCCCC2)c1	7%	-9%	u	-38%	1%	-3%
Cc1ccc(NC(=O)NCCOCCn2c(=O)oc3ccccc32)cc1C	5.8µM*	u	i	-23%	-29%	4.1µM*
Clc1cccc(Cl)c1-c1noc(CN2CCOCC2)n1	-1%	2%	i	x	10%	-12%
CN1CCN(C(c2ccc(Br)cc2)c2cc(Cl)c3cccnc3c2O)CC1 (centres undefined)	16µM*	u	u	u	-23%	15µM*
CCOc1ccc(NC(=O)CCc2nc3cccnc3n2-c2ccccc2)cc1	u	-15%	i	-17%	-9%	u
CCN(CC)c1cc2c(cc1F)c(=O)c(S(=O)(=O)c1ccc(OC)cc1)cn2Cc1ccccc1	u	u	x	x	-25%	23µM*
O=C(NCc1ccco1)c1cc(-c2ccccc2)c(N2CCOCC2)s1	-1%	u	u	-15%	-9%	-11%
O=C(Nc1ccc(S(=O)(=O)N2C[C@@H]3C[C@@H](C2)c2cccc(=O)n2C3)cc1)c1ccc(F)cc1	0%	-6%	i	1%	-4%	2%
CCOC(=O)c1cc(OC(=O)c2cc(Cl)ccc2OC)n(-c2ccccc2)n1	x	18%	i	6%	4%	x
CN1CCN(c2oc(-c3ccc(OCc4ccc(Cl)cc4)cc3)nc2C#N)CC1	u	7%	x	x	7%	u
Cc1ccc(OCC(=O)N2CCc3ccccc3C2)cc1	4%	16%	i	x	-2%	u
Cc1cc(C(=O)Nc2ccncc2)ccc1[N+](=O)[O-]	u	4%	i	-3%	-3%	15µM*
CN(Cc1cn(C)nc1-c1cccc(Cl)c1)Cc1nccn1C	u	12%	i	x	35%	u
COc1ccc(C(=O)N/N=C(\c2ccccc2)c2ccccn2)cc1	2.9µM*	u	10µM*	3.2µM*	-7%	2.6µM*
CC1(C)CC(=O)C=C(c2ccccc2-c2ccc3cc[nH]c3c2)C1=O	-14%	2%	u	0%	-13%	u
COc1ccccc1[C@H]1C(c2cccc(C)c2)=NN(c2ccccc2)[C@@H]1CO	u	u	x	-27%	-78%	u
CC1CCN(Cc2c(C(=O)N/N=C/c3cc(Cl)ccc3O)nnn2-c2nonc2N)CC1	4.6µM*	u	i	2.2µM*	-9%	5.8µM*
COCCn1c(C)cc(C(=O)CSc2nc3ccccc3o2)c1C	26µM*	0%	i	16%	-15%	u
CCCCN(C=O)c1c(CC)nc2c(OCc3ccc(C(F)(F)F)cc3)cccn12	12µM*	u	u	u	-44%	12µM*
O=C1C=C(c2ccc3[nH]ccc3c2)C[C@@H](c2ccc(Cl)cc2)C1	u	11µM*	u	0%	-23%	u
CCOc1ccc(NC(=O)COC(=O)c2cc(S(=O)(=O)N3CCCC3)ccc2C)cc1	21µM*	u	i	-13%	-1%	u
CCCSc1nnc(NC(=O)CSc2nc3[nH]c(=O)cc(O)c3s2)s1	2%	7%	i	2%	14%	23%
O=C(OCc1ccccc1)N1CCC2CC1c1cc(/C=C/CCCSc3ncccn3)ccc12 (centres undefined)	u	-12%	i	21%	-30%	23µM*
CC1(C)CC(=O)C=C(c2ccc(-c3ccccc3)cc2)C1=O	u	11%	u	-14%	-25%	26µM*
SMILES	DT40 TDP1 CPT	TGFb inhibitor	ATXN viability	ATXN2 expr inh	HepG2 viability	TDP1 cell noCPT
C=Cc1ccc(CSc2nc(-c3ccc(Cl)cc3)nc3c2Cc2c(CO)cnc(C)c2O3)cc1	8.2µM*	2%	i	1%	-1%	23µM*
CCc1ccc(Nc2nc3ccccc3nc2NS(=O)(=O)c2ccccc2)cc1	16µM*	u	i	6%	-42%	21µM*
CC(/C=N/Nc1nc2ccccc2[nH]1)=C\c1ccccc1	15µM*	u	u	-8%	-40%	u
CCOc1ccc(C(=O)N2CCC(c3ccncc3)CC2)cc1	13µM*	u	i	-26%	-18%	u
COc1cccc(CNC(=O)c2cc3c(c(-c4cccc(-c5cccc(C#N)c5)c4)n2)[C@H](CCO)N(S(=O)C(C)(C)C)C3)c1 (some centres undefined)	u	u	u	-11%	2%	15µM*
CC(=O)N1CCc2c(sc3nc(SCC(C)C)n(-c4ccc(F)c(Cl)c4)c(=O)c23)C1	u	u	i	2%	-3%	u
COc1ccc(C(CNC(=O)c2cccc(S(=O)(=O)N3CCc4ccccc43)c2)N(C)C)cc1 (centres undefined)	u	-16%	i	-9%	-26%	10µM*
Clc1nccnc1N/N=C/c1ccc(Br)cc1	u	-25%	i	57%	13µM*	-25%
CCn1nc([N+](=O)[O-])c(C(C#N)c2nc3ccccc3n2C)c(Cl)c1=O (centres undefined)	u	-4%	i	-3%	4%	u
O=C(NCc1cccnc1)c1ccc(COc2ccc(Cl)cc2Cl)o1	u	-1%	i	11%	-3%	u
COC(=O)c1ccc(C2Nc3c(C)cccc3-c3cc(C)nn32)cc1 (centres undefined)	u	u	i	-22%	-6%	16µM*
O=C(c1ccccc1)N1CCC(c2nc3ccccc3o2)CC1	u	0%	x	x	4%	u
CC(=O)c1c(C)[nH]c(C(=O)COc2cc(C)cc(C)c2)c1C	u	17%	i	-12%	-1%	16µM*
